Assay results published in PubChem BioAssay (NCATS).
Records with an inconclusive call do not appear. Calls of active or inactive are those of the source. Calls follow the shape of the dose curve; as a rule, active = well fitted curve in the direction sought with a large enough effect; inconclusive = small, poorly fitted or top-dose-only effect, or another doubt; inactive = no such curve, though single readings can be large; an effect the other way counts as inactive or inconclusive.

How the values were obtained:
[1] = qHTS of pediatric cancer cell lines to identify multiple opportunities for drug repurposing: Primary screen for control Hh wild type fibroblast cells (AID 1347106);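 also: a drop in luminescence marks cytotoxicity and a rise apparent proliferation; nearly all actives have a fitted effect of over 55% in size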
Summary of the method: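 Cells (500-1,000/well) in growth media were settled 5 h at 37 degrees C, then given compounds for 48 h. Viability was read as CellTiter-Glo luminescence. Primary runs used MIPE at 11 points (0.78 nM-46 µM) and NPC at 8 points (0.59 nM-46 µM); follow-ups used 11 points.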

[2] = qHTS of pediatric cancer cell lines to identify multiple opportunities for drug repurposing: Primary screen for Rh30 cells (AID 1347107); also: nearly all actives have a fitted effect of over 75% in size
Summary of the method: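 Viability after 48 h compound treatment at 37C, 500-1,000 cells/well, read as ATP luminescence with CellTiter-Glo. Primary screens used 11-point (MIPE, 0.78 nM-46 µM) or 8-point (NPC, 0.59 nM-46 µM) final concentrations; follow-up screens used 11-point dilutions.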

[3] = qHTS of pediatric cancer cell lines to identify multiple opportunities for drug repurposing: Primary screen for Rh41 cells (AID 1347108);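 also: luminescence drop marks cytotoxic hits; nearly all actives have a fitted effect of over 70% in size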
Summary of the method: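 Cells seeded at 500-1,000 cells/well in growth media, rested 5 hours at 37 degrees C, 5% CO2, then dosed; MIPE compounds at 11-point (from 0.78 nM) and NPC at 8-point (from 0.59 nM) final concentrations. Viability by CellTiter-Glo luminescence after 48 hours.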

Measured: outcome
Also: series mostly up to about 46 µM.

COc1ccc(O)cc1
inactive: all assays above

CCN(CC)CCOC(=O)C(c1ccccc1)c1ccccc1
inactive: all assays above

O=C(O)[C@@H]1[C@H]2C[C@H]3c4[nH]c5ccccc5c4CCN3C[C@@H]2CC[C@@H]1O
inactive: all assays above

C[C@@H]1CCC[C@H](C)N1
inactive: all assays above

CCCNC(C)C(=O)Nc1c(C)csc1C(=O)OC (stereo not drawn)
inactive: all assays above

C[C@]1(Cn2ccnn2)[C@H](C(=O)O)N2C(=O)C[C@H]2S1(=O)=O
inactive: all assays above

Cc1c(C(=O)NCCO)[n+](=O)c2ccccc2n1[O-]
inactive: all assays above

CCOC(=O)OC(C)OC(=O)[C@@H]1N2C(=O)[C@@H](NC(=O)[C@H](N)c3ccccc3)[C@H]2SC1(C)C (stereo partly drawn)
inactive: all assays above

CCCCCCCC(=O)OCC(COC(=O)CCCCCCC)OC(=O)CCCCCCC
inactive: all assays above

COC(=O)c1cccnc1
inactive: all assays above

O=C(O)Cc1ccc(CCNS(=O)(=O)c2ccc(Cl)cc2)cc1
inactive: all assays above

CCCCCCCCCCCCCCCCCCO
inactive: all assays above

Cc1[nH]c(C)c(Cl)c(=O)c1Cl
inactive: all assays above

NC(=O)CCCCC1CCSS1 (stereo not drawn)
inactive: all assays above

CCc1nnc(NS(=O)(=O)c2ccc(N)cc2)s1
inactive: all assays above

CC(=O)N[C@@H](Cc1ccc(O)cc1)C(=O)O
inactive: all assays above
